GPR151 activ – human GPR151 activation; activation, % at 11.2 µM; 650,000 tested, 1% active; PathHunter beta-arrestin GPR151 cells, luminescence; AID 1508602; Q8TDV0; in the data active = activation above about 4.9%
Target sequence (Q8TDV0 whole entry, looked up): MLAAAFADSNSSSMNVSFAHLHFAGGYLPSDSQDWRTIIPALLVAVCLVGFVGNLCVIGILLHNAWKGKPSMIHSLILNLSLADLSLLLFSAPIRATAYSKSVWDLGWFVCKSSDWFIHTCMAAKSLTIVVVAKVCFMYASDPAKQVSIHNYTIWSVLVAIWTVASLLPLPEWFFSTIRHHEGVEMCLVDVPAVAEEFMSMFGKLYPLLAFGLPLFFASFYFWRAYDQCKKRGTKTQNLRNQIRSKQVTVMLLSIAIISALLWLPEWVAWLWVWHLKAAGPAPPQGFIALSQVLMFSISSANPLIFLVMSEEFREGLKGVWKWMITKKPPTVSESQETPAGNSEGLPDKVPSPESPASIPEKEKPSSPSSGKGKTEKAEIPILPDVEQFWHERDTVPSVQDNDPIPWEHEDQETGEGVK
TEAD-YAP block – TEAD-YAP interaction inhibition; HEK-TIYL cells, TEAD-Gal4/YAP UAS-luciferase luminescence; inhibition, % at 9.12 µM; 640,000 tested, 1.4% active; in the data active = inhibition above about 32%
FBW7 activator – activators of human E3 ligase FBW7 | AID 1259310 | AlphaScreen FBW7–phospho-cyclin E peptide binding, activator screen | normalized activity (activation), % at 26.1 µM | Q969H0 | 650,000 tested, 0.13% active; in the data active = normalized activity above about 1.9%;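 note: purified mutant Fbw7 with reduced substrate affinity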
MITF inh – human MITF inhibition, primary screen | O75030 | inhibition, % at 2.6 µM | AlphaScreen MITF homodimerization, bead proximity signal | 650,000 tested, 0.91% active | AID 1259374; in the data active = inhibition above about 50%
MITF inh conf – human MITF inhibition, confirmation | shares compounds with MITF inh | AlphaScreen MITF homodimerization, biotin/His-MITF beads | inhibition, % at 2.6 µM | 4,700 tested, 16% active;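 active = inhibition above a cutoff derived from the DMSO control wells, cut at about 28% in these data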;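 note: inhibitors lower the bead chemiluminescence by keeping MITF from dimerizing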
AlphaScreen DR – counter-screen: compounds optically interfering with AlphaScreen | shares compounds with MITF inh | 480 tested, 6% active | AID 1259373 | AlphaScreen optical interference counterscreen, cell-free | IC50, µM; call rule not given here
AS interf ctr – counter-screen: compounds optically interfering with AlphaScreen. shares compounds with MITF inh. LysRS AlphaScreen counterscreen, signal interference, triplicate. inhibition, % at 2.6 µM. 4,700 tested, 7.6% active. AID 1259376;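 active = inhibition above a cutoff derived from the DMSO control wells, cut at about 30% in these data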
Numbers stand for hits; . = inactive; / = not tested or not shown. Shown are actives, neighbours in structure and some others; about 3.5% of the full set was active somewhere.

SMILES	GPR151 activ	TEAD-YAP block	FBW7 activator	MITF inh	MITF inh conf	AS interf ctr	others
O=C(CNC(=O)c1ccc(Br)cc1)NC1CCCC1	.	.	.	.	/	/
COc1ccc(CCNC(=O)C2CCN(c3ccc(NCc4cccnc4)nn3)CC2)cc1	.	.	.	.	/	/
O=C1CCCc2occ(C(=O)N3CCC[C@@H]4CN(C/C=C/c5ccccc5)CC[C@H]43)c21	.	.	.	.	/	/
CCOC(=O)C1=C(C)NC2=C(C(=O)CC(c3ccc(Cl)cc3)C2)C1c1ccc(O)c(OC)c1 (stereo not given)	.	.	.	.	/	/
C/C=C/c1ccc(OCCCNC2CCCC2)c(OC)c1	.	.	.	51.3	.	.
C/C=C/c1ccc(OCCOCCN(C)C)c(OC)c1	.	.	.	70	.	.
COc1cccc(C(=O)N2CCN(Cc3ccccc3[N+](=O)[O-])CC2)c1	.	.	.	.	/	/
CN1CCN(CCCOc2ccc(OCc3ccccc3)cc2)CC1	.	.	.	59	.	.
CC1=CC(C)(C)N(C(=O)CNCCCN2CCOCC2)c2cc(C)ccc21	.	.	.	56	.	.
COc1ccc(C(=O)N(C)CCc2ccccn2)cc1	.	.	.	71	.	.
O=C(NC1CCCCC1)N1CCN2C(=O)[C@@H]3CSCN3C(=O)[C@H]2C1	.	.	.	76	60	.	AlphaScreen DR=.
COc1ccc(CN2CCN(Cc3ccc(SC)cc3)CC2)c(OC)c1	.	.	.	69.6	.	.
c1ccc2c(c1)oc1c(NC3CCCCC3)ncnc12	.	.	.	.	/	/
CCSc1nnc2c(n1)[nH]c1ccc(OC)cc12	.	.	.	.	/	/
CCC1CCCCN1C(=O)CC1(CC(=O)O)CCCC1 (stereo not given)	.	.	.	.	/	/
N/C(=N\N=C(/N)c1ccccn1)c1ccccn1	.	61	.	107	100	100
CCCCOc1ccc(C(=O)NCCCOC)cc1	.	.	.	.	/	/
O=C(CNCc1cccnc1)Nc1ccccc1N1CCOCC1	.	.	.	102	.	.
Cc1[nH]ncc1-c1ccc(NC(=O)[C@@H]2Cc3ccccc3CN2)c(OCCN(C)C)c1	.	.	.	67	.	.
O=C(Nc1ccc2oc(-c3cccc(F)c3)nc2c1)c1ccc(-c2ccccc2[N+](=O)[O-])o1	.	.	.	.	/	/
O=C(c1ccncc1)N1CCN(Cc2ccccc2[N+](=O)[O-])CC1	.	.	.	78	74	.	AlphaScreen DR=.
CCOC(=O)C1=C(C)N=c2s/c(=C3\C(=O)N(C)c4ccccc43)c(=O)n2C1c1ccccc1 (stereo not given)	.	.	.	.	/	/
c1ccc(-c2nnc3ccc(SCc4cccnc4)nn23)cc1	.	.	.	.	/	/
Brc1ccc(CN2CCN(Cc3ccco3)CC2)cc1	.	.	.	86	.	.
O=C(c1cccnc1)N1CCN(Cc2ccccc2[N+](=O)[O-])CC1	.	.	.	82	.	.
SMILES	GPR151 activ	TEAD-YAP block	FBW7 activator	MITF inh	MITF inh conf	AS interf ctr	others
COc1ccc(C(=O)NNC(=O)C2CCCCC2)cc1OC	.	.	.	.	/	/
O=C(O)c1ccc(-n2cccc2/C=C2/NC(=O)N(c3ccc(Cl)cc3)C2=O)cc1	.	.	.	55	74	34
CC(C)(C)n1ncc2c(=O)n(Cc3cccc(Cl)c3)cnc21	.	.	.	62.3	.	.
COc1ccc(-c2cc(C(=O)NCC3CCCO3)c3ccccc3n2)cc1OC (stereo not given)	.	.	.	.	/	/
CCOC(=O)c1cc2c(=O)n3ccccc3nc2n(C(C)C)c1=NC(=O)c1ccccc1	.	.	.	.	/	/
COc1ccccc1C(=O)N1CCN(C(=O)c2cccnc2)CC1	.	.	.	.	/	/
CCN(C(=O)C1COc2ccccc2O1)C12CC3CC(CC(C3)C1)C2 (stereo not given)	.	.	.	61	71	.	AlphaScreen DR=.
CN(Cc1ccc(C(=O)NCc2ccccc2Cl)c(=O)[nH]1)Cc1nccn1C	.	.	.	52	38	78
NC(=O)c1ccc(-c2cc(NCCCN3CCCC3=O)nc(N)n2)cc1	.	.	.	.	/	/
Cc1ccc(C)c2[nH]c(=O)c(CCNS(=O)(=O)c3ccc([N+](=O)[O-])cc3)cc12	.	.	.	.	/	/
CCCN(CCC)S(=O)(=O)c1ccc(OCC)c2ccccc12	.	.	.	65	.	.
COc1ccc(NC(=O)c2ccccc2F)cc1[N+](=O)[O-]	.	.	.	.	/	/
Cc1cc(NCCCN2CCCC2=O)nc(-c2ccc(C(N)=O)cc2)n1	.	.	.	.	/	/
